Most compounds without a hit are left out; they make up all but 3.4% or so of the library.
GPR151 activ: human GPR151 activation; AID 1508602; 650,000 compounds, 1% hits; activation, % at 11.2 µM; Q8TDV0; PathHunter beta-arrestin GPR151 cells, luminescence; in the data active means activation above about 4.9%;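 further: 0% = median of compound wells and 100% = cells with positive control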
FBW7 act: activators of human E3 ligase FBW7; 650,000 compounds, 0.13% hits; normalized activity (activation), % at 26.1 µM; AlphaScreen FBW7–phospho-cyclin E peptide binding, activator screen; Q969H0; in the data active means normalized activity above about 1.9%;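 further: purified mutant Fbw7 with reduced substrate affinity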
MITF inh: blocks human microphthalmia-associated transcription factor; inhibition, % at 2.6 µM; O75030; AlphaScreen MITF homodimerization, bead proximity signal; 650,000 compounds, 0.91% hits; in the data active means inhibition above about 50%;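 further: 0% = vehicle wells with protein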
TEAD-YAP inh: TEAD-YAP interaction inhibition; HEK-TIYL cells, TEAD-Gal4/YAP UAS-luciferase luminescence; inhibition, % at 9.12 µM; 640,000 compounds, 1.4% hits; in the data active means inhibition above about 32%;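 further: 0% = median of test compound wells and 100% = reference inhibitor wells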
GPR151 confirm: confirmation of human GPR151 activators; shares compounds with GPR151 activ; GPR151 PathHunter beta-arrestin cells, luminescence, 90 min; % of EA-reagent control over plate median; activation, % at 11.2 µM; 6,700 tested, under 10 active; AID 1508609;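 active means mean percent activation across replicates above the confirmation screen cutoff of 4.91%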
GPR119 counter: counter-screen for GPR151 activators: effect on human GPR119; shares compounds with GPR151 activ; GPR119 PathHunter beta-arrestin cells, luminescence, 90 min; 0 = compound-well median, 100 = enzyme-acceptor control; activation, % at 11.2 µM; 6,700 compounds, 0.3% hits; AID 1508611;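 active means mean percent activation in the counterscreen above 29.09%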;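 further: counterscreen on off-target GPR119 to flag nonselective hits from the GPR151 activator screen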
Target sequence (Q8TDV5 whole entry, looked up): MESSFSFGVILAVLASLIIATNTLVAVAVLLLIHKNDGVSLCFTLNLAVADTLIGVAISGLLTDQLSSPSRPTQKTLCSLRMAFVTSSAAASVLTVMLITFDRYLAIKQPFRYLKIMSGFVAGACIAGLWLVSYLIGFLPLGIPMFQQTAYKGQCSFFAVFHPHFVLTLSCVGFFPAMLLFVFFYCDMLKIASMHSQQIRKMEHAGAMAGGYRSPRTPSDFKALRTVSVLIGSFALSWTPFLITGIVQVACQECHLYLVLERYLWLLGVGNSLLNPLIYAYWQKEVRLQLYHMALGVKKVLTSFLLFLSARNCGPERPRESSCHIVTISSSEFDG
* = called active by the depositor; · = no result shown; ! = not confirmed by another sample.

SMILES	GPR151 activ	FBW7 act	MITF inh	TEAD-YAP inh	GPR151 confirm	GPR119 counter
CC(C)c1csc(CN2CCCC(CNC(=O)c3n[nH]c4ccccc34)C2)n1 (stereo unspecified)	0	0	-3	12	·	·
O=C(Cc1ccc(F)cc1)Nc1c2c(nn1-c1ccc(F)cc1)CS(=O)(=O)C2	5.3*	0	3	5	0	8
Cc1ccc2nc(N3CCC(NCC(C)C)CC3)nc(C)c2c1	7.9*	0	-9	0	0	-4
O=C(COc1ccc(Cl)cc1Cl)NCc1ccco1	0	0	13	-53	·	·
CCOC(=O)c1ccccc1NC(=O)Nc1ccc(F)cc1	7.5*	0	-5	-1	0	4
O=C(c1nn2c(C(F)(F)F)cc(-c3cccs3)nc2c1Cl)N1CCCCC1	6.4*	0	5	-1	1	13
O=C(CSc1nc2cc(C(=O)NCC3CCCO3)ccc2c(=O)n1Cc1ccco1)NC1CCCCC1 (stereo unspecified)	5.2*	0	-9	-1	-1	-2
Cc1cccnc1C1(O)CCN(C(=O)c2n[nH]c(=O)c3ccccc23)CC1	0	0	4	2	·	·
Cc1cccc(-n2[nH]nnc2=S)c1C	-2	0	5	-2	·	·
COc1ccnc(Cn2nc(C)c3cccn3c2=O)c1OC	6.1*	0	10	9	0	-8
COc1cccc(NS(=O)(=O)c2ccc(Oc3ccccc3OC)cc2)c1	-1	0	-2	6	·	·
CN(C)S(=O)(=O)c1ccc(C(=O)N2CCC3(CC2)CC(=O)c2ccccc2O3)cc1	1	0	-9	-3	·	·
CC(=O)c1cccc(NC(=O)CCn2cccc2)c1	1	0	2	8	·	·
CCOCCCNc1c(-c2ccccc2)nc2cnccn12	5.6*	0	9	6	0	5
COC(=O)c1ccccc1NC(=O)CSc1nnc(-c2ccco2)o1	8.3*	0	-6	-14	1	10
O=C(c1ccco1)N1CCN(C(=O)c2ccco2)CC1	0	0	-2	-4	·	·
CN(C)CCNC(=O)NC1(C(F)(F)F)Oc2ccc(Cl)cc2O1 (stereo unspecified)	-1	0	23	-8	·	·
COc1ccc(CNC(=O)Cc2c(C)n(C(=O)c3ccc(Cl)cc3)c3ccc(OC)cc23)cc1	1	0	0	-1	·	·
C/C(N)=C(/C#N)C(=O)COC(=O)c1ccc(COc2ccc3c(C)cc(=O)oc3c2)cc1	5.3*	0	7	6	0	0
COc1ccc(-c2noc(NCc3ccccc3)n2)cc1OC	-1	0	4	-3	·	·
O=C(Cc1ccc(F)cc1)NCC(c1ccsc1)N1CCCCCC1 (stereo unspecified)	6.9*	0	-3	-10	0	-7
O=C(O)CNc1ncnc2ccc(Br)cc12	-1	0	13	3	·	·
O=C1Nc2cc(C(=O)N3CCN(c4cccc(Cl)c4)CC3)ccc2Sc2ccccc21	1	0	-15	4	·	·
COc1cc(/C=C(/C(=O)OCC(N)=O)c2ccc(-c3ccccc3)cc2)cc(OC)c1OC	5.1*	0	7	1	0	-7
COc1ccc(C(O)C(C)c2nc3ccccc3n2C)cc1 (stereo unspecified)	6.3*	0	-6	5	0	2
SMILES	GPR151 activ	FBW7 act	MITF inh	TEAD-YAP inh	GPR151 confirm	GPR119 counter
COCCCNC(=O)C1CCN(S(=O)(=O)c2ccc(Br)cc2)CC1	-1	0	2	10	·	·
CCOc1cccc(C2CC(=O)NC3=C2C(=O)CC(c2ccc(OC)c(OC)c2)C3)c1 (stereo unspecified)	0	0	10	11	·	·
CCCC(=O)NCCc1ccc(F)cc1	19*	0	-6	-11	1	7
Cn1cc(-c2ccc(-c3ccnc(Nc4ccc(-n5cnc(N6CCOCC6)n5)cc4)n3)cc2)cn1	-1	0	6	-5	·	·
CCOC(=O)CSc1nc2ccc(NC(=O)CSCC(=O)Nc3ccccc3)cc2s1	4.9*	0	-2	2	0	6
O=C(NCc1ccco1)/C(=C/c1ccccc1)NC(=O)c1cccc(Br)c1	5.2*	0	-5	8	-1	-10
CC(C)n1c(=S)[nH]c2c(sc3ccc([N+](=O)[O-])cc32)c1=O	1	0	-5	8	·	·
Cn1c(=O)[nH]c(=O)c2c1nc(NCc1ccccc1)n2Cc1ccc(Cl)cc1	6.7*	0	0	0	1	-3
COc1ccccc1-c1nnc(SCc2nnc(-c3cccc([N+](=O)[O-])c3)o2)n1C	6.3*	0	-9	10	1	7
CC(=O)OCC1OC(OC(C)(C)C)C(OC(C)=O)C(OC(C)=O)C1OC(C)=O (stereo unspecified)	1	0	2	4	·	·
COCCN(CCOC)S(=O)(=O)c1ccc(C(=O)Nc2nc(-c3ccncc3)cs2)cc1	8.8*	0	-9	-3	1	13
CN(C)C(=O)CN1CCN(c2nc3nonc3nc2N2CCCCCC2)CC1	4.9*	0	8	3	0	5
O=C(c1ccc(NS(=O)(=O)c2ccccc2)cc1)N1CCCC1	7.2*	0	-13	-2	1	11
COc1ccc(-n2ccnc2CN2CCN(C(C)C)C(CCO)C2)cc1 (stereo unspecified)	5.0*	0	5	-1	0	-9
O=C1c2ccc([N+](=O)[O-])cc2C(=O)N1c1c[nH]c(=O)[nH]c1=O	5.1*	-2	1	9	0	1
COc1ccccc1NC(=O)CSc1nc2[nH]ncc2c(=O)n1-c1ccc(C)cc1	-3	0	8	1	·	·
O=C1OC(c2ccccc2Br)=N/C1=C\c1ccc(I)cc1	5.3*	0	13	6	-1	-11
COc1ccccc1-n1c(O)c(C=Nc2cccc(C)c2)c(=O)[nH]c1=S	5.1*	0	20	5	-1	0
Nc1nc(NCCc2ccc(O)cc2)cc(-c2ccc(C(=O)NC3CC3)cc2)n1	6.8*	0	2	3	-1	-10
O=C(NC1=NCCS1)c1sc2cc(F)ccc2c1Cl	7.4*	·	·	·	1	-5
COc1ccc(CCNc2nc(Nc3cccc(N(C)C)c3)ncc2C)cc1	3	0	2	16	·	·
CCOc1ccccc1NC(=O)c1ccccc1NS(=O)(=O)c1ccccc1	5.9*	0	-18	2	2	13
COC(=O)c1ccc(N=C2SC(C(=O)Nc3ccc(F)cc3)CC(=O)N2C)cc1 (stereo unspecified)	0	-1	0	-12	·	·
